High-throughput results from PubChem BioAssay.
Rows were chosen to be rich in hits. Some 7.5% of all compounds tested hit in one or more screens of this group.
RORg inh: qHTS for inhibitors of ROR gamma transcriptional activity | 310,000 tested, 5.4% active | Nuclear receptor ROR-gamma (Mus musculus), P51450 | Drosophila S2 Gal4-RORgamma UAS-luciferase reporter, 20 h | Potency, µM (series often up to 53.6 µM), for the others: top-dose activity change, negative = inhibition, most hits filed as inhibitors | AID 2551, 2010; further: potency means the concentration at half of the fitted maximal effect; nearly all actives have a fitted effect of over 60% in size
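Luciferase reporter read in Schneider cells carrying Gal4-RORγ (mouse) and UAS-Photinus luciferase; cells given compound 1 h before 700 uM copper sulfate induction, then incubated 20 h at ambient temperature.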
TSHR antagonist: Antagonists of the Thyroid Stimulating Hormone Receptor: HTS campaign. AID 504810, 2011. activity change, negative = inhibition, % at 11.5 µM. TSHR-expressing cells, TSH-stimulated cAMP HTRF, 2 h; stronger effect = lower value. Thyrotropin receptor (Homo sapiens), P16473. 330,000 tested, 0.2% active;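 active means activity change below a set negative limit, meaning inhibition stronger than a set level, cut at about -70% in these data; inconclusive means activity change between two set negative limits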
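Freshly harvested TSHR cells receive pin-tooled compound, then EC80 TSH at 4nM final. After 2 hours at 37 deg C, antibody in lysis buffer and cAMP-d2 are added; 30 minutes at ambient temperature precede the HTRF read.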
VP16 counter: VP16 counterscreen qHTS for inhibitors of ROR gamma transcriptional activity; Drosophila S2 Gal4-VP16 UAS-luciferase, luminescence, 20 h; Potency, µM (highest dose often 53.6 µM), for inactives: at the highest dose activity, negative = inhibition, most hits filed as inhibitors; AID 2546, 2010; 310,000 tested, 3.5% active;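 further: Gal4-VP16 expression switched on by copper sulfate through the metallothionein promoter; potency means the concentration at half of the fitted maximal effect; nearly all actives have a fitted effect of over 50% in size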
ELG1 DNA repair: qHTS screen for small molecules that inhibit ELG1-dependent DNA repair in human embryonic kidney (HEK293T) cells expressing luciferase-tagged ELG1; Potency, µM (series often up to 46.1 µM), inactives show at the top dose activity change, negative = inhibition, hits mostly inhibitors; 330,000 tested, 2.3% active; AID 504467, 2011; HEK293T ELG1-luciferase reporter, luminescence, 16 h; DNA damage induced by 5-fluorouridine; further: potency means the concentration at half of the fitted maximal effect; nearly all actives have a fitted effect of over 55% in size
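Reporter activity after DNA damage by 5-fluorouridine is monitored. Compound-treated cells incubate 16 hr at 37 °C, then ONE-Glo is added for 30 min before luminescence reading.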
B2AR arrestin: qHTS assay of beta-arrestin-biased ligands of beta2-adrenergic receptor | Beta-2 adrenergic receptor (Homo sapiens), P07550 | beta-arrestin recruitment to beta2AR, cell-based reporter | Potency, µM (doses to about 46.1 µM), for inactives: top-dose activation, actives largely listed as activators | 330,000 tested, 0.02% active | AID 492947, 2010;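 further: potency means the concentration at half of the fitted maximal effect; 0% = DMSO controls and full agonism = EC100 isoproterenol or metaproterenol; nearly all actives have a fitted effect of over 65% in size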
Target sequence (P07550 whole entry, looked up): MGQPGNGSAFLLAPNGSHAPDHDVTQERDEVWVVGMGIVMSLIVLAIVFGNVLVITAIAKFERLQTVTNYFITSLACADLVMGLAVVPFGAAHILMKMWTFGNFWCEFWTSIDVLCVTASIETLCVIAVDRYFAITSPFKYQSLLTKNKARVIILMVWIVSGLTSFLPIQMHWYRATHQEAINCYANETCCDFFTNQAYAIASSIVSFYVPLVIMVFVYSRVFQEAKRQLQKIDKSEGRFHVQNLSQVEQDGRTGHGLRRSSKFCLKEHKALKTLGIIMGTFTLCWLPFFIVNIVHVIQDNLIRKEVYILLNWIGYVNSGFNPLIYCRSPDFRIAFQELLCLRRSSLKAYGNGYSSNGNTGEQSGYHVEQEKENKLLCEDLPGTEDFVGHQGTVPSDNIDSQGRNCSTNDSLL
ELG1 FLuc counter: qHTS screen for small molecules that inhibit ELG1-dependent DNA repair: Hit Confirmation in Cell-Based Luciferin Assay | cell-free firefly luciferase luminescence counter-screen, ViewLux | 350 tested, 3% active | AID 624247, 2012 | Potency, µM (series often up to 46.1 µM), without a hit: top-dose activity change, negative = inhibition, most hits filed as inhibitors | shares compounds with ELG1 DNA repair; further: potency means the concentration at half of the fitted maximal effect
ELG1-Luc inh: HTS assay for small molecules that inhibit ELG1-dependent DNA repair in human embryonic kidney (HEK293T) cells expressing luciferase-tagged ELG1: Hit Confirmation; shares compounds with ELG1 DNA repair; HEK293T ELG1-luciferase levels, luminescence; cells co-treated with 5-fluorouridine; Potency, µM (top dose mostly 46.1 µM), for the others: at the top dose activity change, negative = inhibition, most hits filed as inhibitors; 670 tested, 68% active; AID 624248, 2012; further: potency means the concentration at half of the fitted maximal effect; nearly all actives have a fitted effect of over 55% in size
ELG1 MMS Luc: confirmation of human ELG1 repair inhibitors, MMS stimulated. HEK293T luciferase-tagged ELG1 level, MMS stimulated. 670 tested, 53% active. Potency, µM (doses to about 46.1 µM), for inactives: at the top dose activity change, negative = inhibition, hits mostly inhibitors. shares compounds with ELG1 DNA repair; further: potency means the concentration at half of the fitted maximal effect; nearly all actives have a fitted effect of over 60% in size
ELG1 5-FU: qHTS screen for small molecules that inhibit ELG1-dependent DNA repair: Hit Confirmation with 5FU Viability; shares compounds with ELG1 DNA repair; cell viability with 5-FU, ELG1-dependent repair; Potency, µM (titrated, usually from 46.1 µM), for the others: at the highest dose activity change, negative = viability loss, most hits filed as cytotoxic; 670 tested, under 10 active; AID 624250, 2012;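 further: ELG1-luc HEK293T cells cotreated with 5-fluorouridine at 10 µM final; potency means the concentration at half of the fitted maximal effect; viability measured 16 h after compound addition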
ELG1 MMS viab: qHTS screen for small molecules that inhibit ELG1-dependent DNA repair: Hit Confirmation with MMS Viability; 670 tested, 33% active; Cell viability with MMS, ELG1-dependent DNA repair; Potency, µM (highest dose often 46.1 µM), for inactives: at the highest dose activity change, negative = viability loss, most hits filed as cytotoxic; shares compounds with ELG1 DNA repair;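 further: ELG1-luc HEK293T cells co-treated with 10 µM MMS; potency means the concentration at half of the fitted maximal effect; viability read 16 h after compound addition; nearly all actives have a fitted effect of over 60% in size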
Cell viab unstim: qHTS screen for small molecules that inhibit ELG1-dependent DNA repair: Hit Confirmation with Unstimulated Viability Assay; 900 tested, 8% active; cell viability counter-screen, unstimulated, luminescence; Potency, µM (titrated, usually from 45.9 µM), without a hit: at the top dose activity change, negative = loss of viability, usual class: cytotoxic; shares compounds with ELG1 DNA repair; AID 624252, 2012;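 further: potency means the concentration at half of the fitted maximal effect; compound exposure lasted 16 hours before reading; nearly all actives have a fitted effect of over 55% in size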
FLuc enzyme: qHTS screen for small molecules that inhibit ELG1-dependent DNA repair: Hit Confirmation in Biochemical Luciferin Assay; shares compounds with ELG1 DNA repair; Potency, µM (series often up to 57.5 µM), for the others: at the top dose activity, negative = inhibition, usual class: inhibitors; purified firefly luciferase, luminescence counter-screen; AID 624253, 2012; 350 tested, 10% active; further: potency means the concentration at half of the fitted maximal effect
Starred values were filed as active, the others as inactive; ? = inconclusive; nt = no result shown; [ ] = another dose, or the depositor's remark. Unless noted, the call rests on the fitted dose curve; in most records, active means well fitted curve in the direction sought with a large enough effect; inconclusive means small, poorly fitted or top-dose-only effect, or another doubt; inactive means no such curve, though single readings can be large; an effect the other way counts as inactive or inconclusive. Unless noted, on the % scale 0 is the no-effect control and ±100 the full control effect.

SMILES | RORg inh | TSHR antagonist | VP16 counter | ELG1 DNA repair | B2AR arrestin | ELG1-Luc inh | ELG1 MMS Luc | ELG1 5-FU | ELG1 MMS viab | Cell viab unstim | others
Clc1ccc(-c2cnnc(-c3ccccn3)n2)cc1 | nt | 15 | nt | ? | 0% | nt | nt | nt | nt | -1%
CCN(CC)S(=O)(=O)c1ccc(N2CCOCC2)c(NC(=O)c2cc(-c3ccccn3)nc3ccccc23)c1 | -22% | -1 | 0% | 1.8µM* | 0% | 4.4µM* | 5µM* | -9% | 10µM* | ?
CCOC(=O)Cn1c(=NC(=O)C(C)C)sc2c(C)cc(C)cc21 | 21% | 29 | -7% | 3.3µM* | -1% | 14µM* | -3% | 8% | ? | ?
Cc1cc2cc(CNC(=O)Nc3ccccc3)ccc2n1C | ? | 4 | -2% | -8% | -1% | nt | nt | nt | nt | nt
CCCNC(=O)N1N=C(c2ccc(N)cc2)c2cc3c(cc2[C@H]1C)OCO3 | 34% | nt | -5% | nt | nt | nt | nt | nt | nt | nt
COc1ccc(S(=O)(=O)NCc2ccncc2)cc1NC(=O)c1ccc(Cl)cc1 | nt | -22 | nt | ? | 0% | 18µM* | ? | -3% | ? | ? | ELG1 FLuc counter=9%;FLuc enzyme=-2%
O=C(Nc1cnn(Cc2ccc(F)cc2)c1)c1cnn2c(C(F)F)cc(-c3ccccc3)nc12 | -15% | -3 | 2% | 2.3µM* | 0% | 5µM* | 13µM* | ? | ? | ? | ELG1 FLuc counter=?;FLuc enzyme=-11%
CCc1ccc(OCC(=O)Nc2ccc(-c3nc4ccccc4o3)c(O)c2)cc1 | 15% | 19 | -5% | ? | -1% | nt | nt | nt | nt | -2% | ELG1 FLuc counter=15%;FLuc enzyme=1%
COc1cccc(-c2cncnc2NCCc2cnc[nH]2)c1 | -32% | nt | 2% | nt | nt | 1.4µM* | ? | 0% | 2% | ?
COc1ccc(S(=O)(=O)Nc2cccc3cccnc23)c([N+](=O)[O-])c1 | nt | nt | nt | nt | nt | nt | nt | nt | nt | ?
CCC1=C2CC[C@H]3C(=O)NC(=O)[C@H]3[C@H]2[C@@]2(C)C(=NCCOC)OC(=O)N2C1=O | -13% | nt | 3% | nt | nt | nt | nt | nt | nt | nt
COc1cc(NC(=O)c2ccnc(N)c2)cc(C(=O)Nc2cccc(C(F)(F)F)c2)c1 | -13% | 0 | -2% | 13% | 0% | nt | nt | nt | nt | nt
COC(=O)C/C=C\[C@@H](C)[C@@H]1C=C[C@H](OC(C)=O)[C@H](COC(C)=O)O1 | -15%[10 µM] | nt | -2%[10 µM] | nt | nt | nt | nt | nt | nt | nt
COc1ccc(OC)c(N(CC(=O)NCCSCc2ccco2)S(=O)(=O)c2ccc(OC)c(OC)c2)c1 | -32% | -7 | -14% | -2% | -1% | nt | nt | nt | nt | nt
COCCn1c(=O)c(-c2ccccc2)nc2cnc(Oc3ccc(OC)cc3)nc21 | ? | nt | -26% | nt | nt | nt | nt | nt | nt | nt
O=S(=O)(NCCCc1ccccc1)c1cccc2nsnc12 | 38% | 10 | -4% | -4% | 0% | nt | nt | nt | nt | nt
CCc1ccc2nc(SCC(=O)Nc3ccccc3N3CCOCC3)c(C#N)cc2c1 | -9% | -2 | -3% | ? | 0% | ? | 7.1µM* | -15% | 11µM* | ? | ELG1 FLuc counter=4%;FLuc enzyme=3%
COc1ccc(N(CC(=O)N2CCN(c3ccc(Cl)cc3)CC2)S(=O)(=O)c2c(C)n[nH]c2C)cc1 | ? | -1 | -26% | ? | 0% | nt | nt | nt | nt | nt
N#Cc1cc2cc3c(cc2nc1SCC(=O)N1CCOCC1)OCCO3 | 2% | -3 | -3% | ? | 0% | nt | nt | nt | nt | ? | ELG1 FLuc counter=-13%;FLuc enzyme=?
CC(=NNC(=O)c1cccs1)c1ccc2c(c1)OCCO2 | nt | -11 | nt | ? | -1% | nt | nt | nt | nt | ?
CCN(CC(=O)Nc1c(C(=O)OC)[nH]c2ccc(C)cc12)c1ccc2c(c1)OCO2 | 4% | 2 | 10% | 4.6µM* | 0% | 7.1µM* | ? | ? | -1% | ?
CCCCNC(=S)NNC(=O)c1nn(C)c(C)c1Cl | ? | 4 | -9% | 15% | 0% | nt | nt | nt | nt | nt
Fc1ccc(-c2cn3cc(C(F)(F)F)cc(Cl)c3n2)cc1 | -15% | -8 | -18% | ? | -1% | nt | nt | nt | nt | nt
NCCCn1c(C(=O)c2ccc(Cl)cc2)c2ccc([N+](=O)[O-])cc2[n+]1[O-] | nt | -5 | nt | -12% | -2% | nt | nt | nt | nt | nt
Cc1ccc(NC(=O)c2ccc(OC(=O)c3ccco3)cc2)cc1 | 32% | 1 | -1% | ? | 0% | nt | nt | nt | nt | -1% | ELG1 FLuc counter=76%;FLuc enzyme=-11%
COc1ccc(-c2cc(C(=O)N(C)Cc3nc4ccccc4c(=O)[nH]3)c3ccccc3n2)cc1OC | nt | -3 | nt | 2.3µM* | 0% | 2.5µM* | 7.1µM* | ? | 8.9µM* | ?
CC(C)(C)C(=O)Nc1ccc(S(=O)(=O)N2CCC(c3nc4ccccc4[nH]3)CC2)cc1 | nt | 16 | nt | 3.7µM* | 0% | 2.5µM* | -8% | ? | 8% | -6%
